In the supplement of paper PMC11732987, “Enantioselective OTUD7B fragment discovery through chemoproteomics screening and high-throughput optimisation” (Communications Chemistry, 2025):

Tests used:
Experiment in all cases: log2 ratio of Biotin-Ahx-Ub-VS probe labelling (fragment/DMSO); higher = less target engagement (more negative = stronger competition), active = hit call of the paper (q ≤ 0.05, log2 ratio ≤ -1)
Details in all cases: compound concentration: 200 uM; treatment time: 3 h
USP34 = USP34 (UniProt Q70CQ2)
Summary of the method: (§1)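 Labelled DUBs were enriched with NeutrAvidin, digested with LysC and trypsin, and run by diaPASEF LC-MS/MS. The labelling used Biotin-Ahx-Ub-VS at 0.5 µM final for 1 h on HEK293T lysate (495 µg per sample) previously treated in triplicate with fragment at 200 µM or vehicle for 3 h. Values are average log2 fragment/vehicle ratios by unpaired t-test on global-median-normalised Spectronaut quantities of proteins with ≥2 unique peptides.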

USP36 = target: T1, USP36 (UniProt Q9P275)
T1 sequence (whole entry): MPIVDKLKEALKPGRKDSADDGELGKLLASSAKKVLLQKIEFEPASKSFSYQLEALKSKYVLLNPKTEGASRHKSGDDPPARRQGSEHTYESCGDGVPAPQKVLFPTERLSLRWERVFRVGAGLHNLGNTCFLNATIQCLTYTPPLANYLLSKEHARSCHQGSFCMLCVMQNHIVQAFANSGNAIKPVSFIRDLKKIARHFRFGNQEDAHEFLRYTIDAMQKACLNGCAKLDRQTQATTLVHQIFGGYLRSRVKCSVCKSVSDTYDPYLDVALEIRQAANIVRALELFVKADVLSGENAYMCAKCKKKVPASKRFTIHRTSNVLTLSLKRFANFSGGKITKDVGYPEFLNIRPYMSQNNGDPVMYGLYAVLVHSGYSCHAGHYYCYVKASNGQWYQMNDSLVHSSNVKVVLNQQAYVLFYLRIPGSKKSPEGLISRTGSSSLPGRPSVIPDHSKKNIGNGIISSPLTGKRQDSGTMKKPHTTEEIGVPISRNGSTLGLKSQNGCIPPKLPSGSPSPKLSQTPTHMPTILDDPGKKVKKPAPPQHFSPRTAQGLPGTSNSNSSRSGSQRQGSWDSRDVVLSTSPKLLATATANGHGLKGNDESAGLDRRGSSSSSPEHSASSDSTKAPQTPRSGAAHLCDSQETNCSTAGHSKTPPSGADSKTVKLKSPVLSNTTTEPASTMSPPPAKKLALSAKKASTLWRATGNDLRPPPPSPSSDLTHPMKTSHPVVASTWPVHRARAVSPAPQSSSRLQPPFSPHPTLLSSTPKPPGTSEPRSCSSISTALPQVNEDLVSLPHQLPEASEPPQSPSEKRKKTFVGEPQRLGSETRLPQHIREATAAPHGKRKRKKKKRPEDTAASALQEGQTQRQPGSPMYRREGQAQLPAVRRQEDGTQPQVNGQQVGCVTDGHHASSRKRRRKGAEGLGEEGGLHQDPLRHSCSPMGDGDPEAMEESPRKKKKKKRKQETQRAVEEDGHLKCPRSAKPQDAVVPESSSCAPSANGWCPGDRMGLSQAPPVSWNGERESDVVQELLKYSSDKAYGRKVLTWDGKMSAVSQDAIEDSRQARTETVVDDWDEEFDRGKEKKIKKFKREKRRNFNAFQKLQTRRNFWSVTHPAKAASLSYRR
Summary of the method: as §1

USP38 = target: T2, USP38 (UniProt Q8NB14)
T2 sequence (whole entry): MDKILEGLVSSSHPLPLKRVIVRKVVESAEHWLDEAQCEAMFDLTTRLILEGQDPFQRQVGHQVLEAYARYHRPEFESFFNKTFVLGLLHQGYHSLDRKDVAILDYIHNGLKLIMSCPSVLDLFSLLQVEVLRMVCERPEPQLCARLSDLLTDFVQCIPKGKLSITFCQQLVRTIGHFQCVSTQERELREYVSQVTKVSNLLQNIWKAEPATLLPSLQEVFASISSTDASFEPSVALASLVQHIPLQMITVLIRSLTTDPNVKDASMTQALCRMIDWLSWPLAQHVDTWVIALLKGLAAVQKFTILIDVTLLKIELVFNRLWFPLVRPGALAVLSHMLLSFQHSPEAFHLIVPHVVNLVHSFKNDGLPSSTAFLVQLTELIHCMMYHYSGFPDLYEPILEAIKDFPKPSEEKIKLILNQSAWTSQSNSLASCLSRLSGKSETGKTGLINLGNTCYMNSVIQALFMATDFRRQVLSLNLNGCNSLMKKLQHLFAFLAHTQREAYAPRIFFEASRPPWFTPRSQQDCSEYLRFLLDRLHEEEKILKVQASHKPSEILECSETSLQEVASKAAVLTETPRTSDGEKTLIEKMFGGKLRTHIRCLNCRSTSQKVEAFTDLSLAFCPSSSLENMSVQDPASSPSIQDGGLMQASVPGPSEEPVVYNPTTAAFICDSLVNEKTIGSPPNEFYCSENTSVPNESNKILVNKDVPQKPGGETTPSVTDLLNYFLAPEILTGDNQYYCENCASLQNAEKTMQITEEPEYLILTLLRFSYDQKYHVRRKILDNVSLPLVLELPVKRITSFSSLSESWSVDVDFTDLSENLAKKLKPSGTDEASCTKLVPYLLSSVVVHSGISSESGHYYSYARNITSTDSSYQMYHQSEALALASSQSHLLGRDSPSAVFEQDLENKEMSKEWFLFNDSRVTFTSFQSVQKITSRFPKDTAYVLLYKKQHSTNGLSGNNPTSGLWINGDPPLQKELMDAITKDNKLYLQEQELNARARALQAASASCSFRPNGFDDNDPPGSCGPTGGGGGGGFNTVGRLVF
Summary of the method: as §1

USP39 = target: T3, USP39 (UniProt Q53GS9)
T3 sequence (whole entry): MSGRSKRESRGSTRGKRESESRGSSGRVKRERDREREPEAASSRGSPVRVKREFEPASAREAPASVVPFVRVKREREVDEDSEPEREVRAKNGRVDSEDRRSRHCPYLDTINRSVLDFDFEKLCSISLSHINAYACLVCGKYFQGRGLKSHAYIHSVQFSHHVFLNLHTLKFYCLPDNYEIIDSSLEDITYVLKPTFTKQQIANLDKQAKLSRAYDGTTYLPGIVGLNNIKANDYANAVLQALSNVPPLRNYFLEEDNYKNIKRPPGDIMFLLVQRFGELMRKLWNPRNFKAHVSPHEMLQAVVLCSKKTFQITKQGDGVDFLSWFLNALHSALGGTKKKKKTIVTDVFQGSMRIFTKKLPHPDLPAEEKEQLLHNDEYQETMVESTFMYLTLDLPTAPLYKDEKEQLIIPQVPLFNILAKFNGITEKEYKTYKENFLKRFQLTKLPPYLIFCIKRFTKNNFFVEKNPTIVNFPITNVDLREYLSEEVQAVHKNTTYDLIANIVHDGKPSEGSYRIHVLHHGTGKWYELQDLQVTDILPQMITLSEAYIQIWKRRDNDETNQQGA
Summary of the method: as §1

USP4 = target: T4, USP4 (UniProt Q13107)
T4 sequence (whole entry): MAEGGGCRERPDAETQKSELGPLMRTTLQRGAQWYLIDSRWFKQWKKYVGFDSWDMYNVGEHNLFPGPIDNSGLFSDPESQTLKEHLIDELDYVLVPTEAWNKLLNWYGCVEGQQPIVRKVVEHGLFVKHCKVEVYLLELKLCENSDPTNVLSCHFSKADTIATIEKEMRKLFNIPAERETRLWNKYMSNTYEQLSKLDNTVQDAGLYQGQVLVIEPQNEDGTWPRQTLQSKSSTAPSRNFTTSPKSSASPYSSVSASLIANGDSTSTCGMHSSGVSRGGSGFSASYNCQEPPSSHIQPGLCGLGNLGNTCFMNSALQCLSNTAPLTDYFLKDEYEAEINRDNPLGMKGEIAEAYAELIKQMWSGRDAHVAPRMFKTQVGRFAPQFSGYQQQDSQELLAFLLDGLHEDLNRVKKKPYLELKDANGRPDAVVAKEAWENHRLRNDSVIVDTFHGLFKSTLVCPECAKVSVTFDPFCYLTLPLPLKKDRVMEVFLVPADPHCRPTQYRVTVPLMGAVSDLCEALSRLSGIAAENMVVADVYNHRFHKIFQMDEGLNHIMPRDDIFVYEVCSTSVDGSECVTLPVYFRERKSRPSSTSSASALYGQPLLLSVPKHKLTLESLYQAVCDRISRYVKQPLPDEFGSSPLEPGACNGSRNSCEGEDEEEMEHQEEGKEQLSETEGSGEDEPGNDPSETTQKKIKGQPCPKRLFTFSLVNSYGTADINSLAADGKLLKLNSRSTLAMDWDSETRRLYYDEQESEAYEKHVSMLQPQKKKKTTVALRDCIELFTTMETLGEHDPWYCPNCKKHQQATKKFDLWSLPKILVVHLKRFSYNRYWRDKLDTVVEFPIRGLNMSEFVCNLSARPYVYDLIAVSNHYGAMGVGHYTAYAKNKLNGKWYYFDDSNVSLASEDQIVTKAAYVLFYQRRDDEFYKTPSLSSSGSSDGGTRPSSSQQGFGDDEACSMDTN
Summary of the method: as §1

Measured: log2 ratio of Biotin-Ahx-Ub-VS probe labelling

USP34, sequence (Q70CQ2 whole entry, the tested form may be a part): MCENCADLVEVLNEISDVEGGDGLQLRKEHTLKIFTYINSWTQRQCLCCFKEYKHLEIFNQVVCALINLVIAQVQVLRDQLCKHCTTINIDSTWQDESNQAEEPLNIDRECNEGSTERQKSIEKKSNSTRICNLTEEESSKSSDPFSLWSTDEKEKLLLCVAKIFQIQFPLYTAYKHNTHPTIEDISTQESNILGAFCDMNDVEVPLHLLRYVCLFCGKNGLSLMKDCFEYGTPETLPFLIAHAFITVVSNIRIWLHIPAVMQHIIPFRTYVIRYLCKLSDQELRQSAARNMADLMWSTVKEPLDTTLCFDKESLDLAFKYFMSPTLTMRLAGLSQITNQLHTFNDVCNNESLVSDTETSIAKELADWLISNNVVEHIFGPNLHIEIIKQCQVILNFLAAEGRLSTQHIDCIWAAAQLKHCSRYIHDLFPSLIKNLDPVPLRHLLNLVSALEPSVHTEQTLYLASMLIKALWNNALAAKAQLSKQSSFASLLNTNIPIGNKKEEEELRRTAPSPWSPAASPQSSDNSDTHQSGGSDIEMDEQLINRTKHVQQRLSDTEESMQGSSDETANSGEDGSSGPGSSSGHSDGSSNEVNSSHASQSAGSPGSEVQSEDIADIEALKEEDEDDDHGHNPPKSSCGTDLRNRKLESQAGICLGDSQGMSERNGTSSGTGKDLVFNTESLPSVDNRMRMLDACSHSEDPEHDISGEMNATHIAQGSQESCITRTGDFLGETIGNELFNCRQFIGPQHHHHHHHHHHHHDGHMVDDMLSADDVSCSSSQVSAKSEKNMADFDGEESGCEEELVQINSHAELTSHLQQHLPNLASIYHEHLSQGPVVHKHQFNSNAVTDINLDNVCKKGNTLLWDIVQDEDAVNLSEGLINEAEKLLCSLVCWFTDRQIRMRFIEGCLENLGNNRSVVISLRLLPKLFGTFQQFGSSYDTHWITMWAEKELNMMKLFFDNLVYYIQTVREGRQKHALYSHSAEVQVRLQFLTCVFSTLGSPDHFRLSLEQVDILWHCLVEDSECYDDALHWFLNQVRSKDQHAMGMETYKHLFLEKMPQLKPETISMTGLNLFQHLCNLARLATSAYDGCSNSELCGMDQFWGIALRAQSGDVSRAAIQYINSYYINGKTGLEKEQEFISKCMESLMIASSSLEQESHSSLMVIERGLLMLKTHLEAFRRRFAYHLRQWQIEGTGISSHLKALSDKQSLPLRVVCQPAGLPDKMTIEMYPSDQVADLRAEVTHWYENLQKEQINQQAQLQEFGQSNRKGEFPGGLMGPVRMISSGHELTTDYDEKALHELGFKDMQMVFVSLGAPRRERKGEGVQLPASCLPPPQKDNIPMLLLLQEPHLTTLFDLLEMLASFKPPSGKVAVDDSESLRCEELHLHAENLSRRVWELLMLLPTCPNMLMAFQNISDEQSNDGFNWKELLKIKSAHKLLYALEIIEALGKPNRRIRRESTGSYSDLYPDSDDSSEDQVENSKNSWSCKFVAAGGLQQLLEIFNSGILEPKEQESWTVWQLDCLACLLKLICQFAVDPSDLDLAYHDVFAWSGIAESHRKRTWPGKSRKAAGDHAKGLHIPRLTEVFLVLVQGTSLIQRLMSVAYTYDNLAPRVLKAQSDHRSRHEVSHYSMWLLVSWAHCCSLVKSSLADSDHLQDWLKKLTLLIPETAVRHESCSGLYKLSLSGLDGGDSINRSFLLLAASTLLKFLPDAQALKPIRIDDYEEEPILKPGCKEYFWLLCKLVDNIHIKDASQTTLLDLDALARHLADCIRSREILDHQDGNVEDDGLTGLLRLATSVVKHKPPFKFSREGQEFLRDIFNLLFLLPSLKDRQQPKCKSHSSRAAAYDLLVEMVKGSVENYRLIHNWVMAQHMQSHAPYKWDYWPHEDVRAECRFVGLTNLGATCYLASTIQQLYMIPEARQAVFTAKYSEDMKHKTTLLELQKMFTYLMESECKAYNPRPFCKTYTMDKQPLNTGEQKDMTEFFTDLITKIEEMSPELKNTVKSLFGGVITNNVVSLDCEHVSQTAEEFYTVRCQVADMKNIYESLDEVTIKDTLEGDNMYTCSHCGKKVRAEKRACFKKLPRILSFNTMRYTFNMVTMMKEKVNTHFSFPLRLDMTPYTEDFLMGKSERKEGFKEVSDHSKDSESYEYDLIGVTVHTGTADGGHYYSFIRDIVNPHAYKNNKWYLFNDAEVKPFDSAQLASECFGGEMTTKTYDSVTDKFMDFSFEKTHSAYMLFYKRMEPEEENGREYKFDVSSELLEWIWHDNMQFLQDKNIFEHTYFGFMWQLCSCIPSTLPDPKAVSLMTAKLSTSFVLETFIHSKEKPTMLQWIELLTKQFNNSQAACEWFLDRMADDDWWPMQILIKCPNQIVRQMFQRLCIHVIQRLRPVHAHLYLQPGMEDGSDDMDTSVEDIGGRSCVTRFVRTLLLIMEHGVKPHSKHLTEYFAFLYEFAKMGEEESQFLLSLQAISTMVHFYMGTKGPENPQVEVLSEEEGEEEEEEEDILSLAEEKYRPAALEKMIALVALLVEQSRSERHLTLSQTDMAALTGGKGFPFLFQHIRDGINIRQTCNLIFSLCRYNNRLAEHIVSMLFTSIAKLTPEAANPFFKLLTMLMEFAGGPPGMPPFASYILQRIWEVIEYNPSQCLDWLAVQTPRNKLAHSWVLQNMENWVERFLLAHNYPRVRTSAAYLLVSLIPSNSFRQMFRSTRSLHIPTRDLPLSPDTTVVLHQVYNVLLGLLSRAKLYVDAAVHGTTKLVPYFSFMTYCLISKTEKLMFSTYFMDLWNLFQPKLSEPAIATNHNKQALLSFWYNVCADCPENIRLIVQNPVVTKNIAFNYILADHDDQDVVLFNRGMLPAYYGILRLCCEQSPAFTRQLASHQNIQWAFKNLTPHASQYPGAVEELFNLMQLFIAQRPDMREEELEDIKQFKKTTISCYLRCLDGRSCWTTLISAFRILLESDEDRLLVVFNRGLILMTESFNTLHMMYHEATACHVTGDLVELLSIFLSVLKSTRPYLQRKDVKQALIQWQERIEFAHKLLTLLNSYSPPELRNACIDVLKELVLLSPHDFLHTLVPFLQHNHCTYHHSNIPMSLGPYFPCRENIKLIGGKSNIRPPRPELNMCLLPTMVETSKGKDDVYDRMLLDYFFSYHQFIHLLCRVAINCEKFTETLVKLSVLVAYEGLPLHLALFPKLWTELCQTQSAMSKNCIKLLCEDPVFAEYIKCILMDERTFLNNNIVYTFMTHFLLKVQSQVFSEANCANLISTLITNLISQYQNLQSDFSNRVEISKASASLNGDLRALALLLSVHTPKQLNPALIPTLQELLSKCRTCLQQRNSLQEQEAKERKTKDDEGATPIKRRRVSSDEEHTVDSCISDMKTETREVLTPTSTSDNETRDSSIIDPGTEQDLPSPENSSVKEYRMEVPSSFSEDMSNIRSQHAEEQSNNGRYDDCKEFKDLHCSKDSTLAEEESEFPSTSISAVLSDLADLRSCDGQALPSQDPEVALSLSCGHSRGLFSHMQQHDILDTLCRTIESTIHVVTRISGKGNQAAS

Cc1ccc(-c2nnc(C)[nH]2)c(NC(=O)CCl)c1
inactive: USP34 0.0375 | USP36 -0.152 | USP38 0.151 | USP39 0.182 | USP4 0.0297
